Source: PubChem BioAssay (NCI)
Values joined by “and” are separate entries in the source; they are usually repeats but may differ in a detail not shown here. Equal values may be shown once. This is part of a sample that, as a whole, favours compounds with a hit. Of some 83,000 tested, about 20% had one in any assay.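 The endpoint reported here, percent growth, reads 100 for growth as untreated, 0 for no net growth and -100 for all cells dead.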 Active and inactive are the calls of the source. The calls were made as follows: active = growth percent below 10; inactive = the rest. Where a SMILES comes first, the peptide text is derived from it. The star is where a group is joined. Trt = c1ccc(C(c2ccccc2)(c2ccccc2)*)cc1; Cbz = O=C(OCc1ccccc1)*

Tests used:
Test in all cases: NCI-60 one-dose screen, 48 h (100 = growth as untreated, 0 = no growth, -100 = all killed)
Conditions in all cases: 10 µM unless noted
HCT-15 colon = system: HCT-15 colon
HT29 colon = system: HT29 colon
SNB-75 CNS = system: SNB-75 CNS
SNB-19 CNS = system: SNB-19 CNS
U251 CNS = system: U251 CNS
PC-3 prostate = system: PC-3 prostate
SK-MEL-5 melanoma = system: SK-MEL-5 melanoma
UACC-62 melanoma = system: UACC-62 melanoma
LOX IMVI melanoma = system: LOX IMVI melanoma
SK-MEL-28 melanoma = system: SK-MEL-28 melanoma
SK-MEL-2 melanoma = system: SK-MEL-2 melanoma
EKVX NSCLC = system: EKVX NSCLC
SN12C renal = system: SN12C renal
UO-31 renal = system: UO-31 renal
TK-10 renal = system: TK-10 renal
ACHN renal = system: ACHN renal
CCRF-CEM leukemia = system: CCRF-CEM leukemia
MOLT-4 leukemia = system: MOLT-4 leukemia
CAKI-1 renal = system: CAKI-1 renal
A498 renal = system: A498 renal

Measured: growth

CN1c2ccccc2C(C)(C)C12C=Cc1cc(O)ccc1O2 (stereo not given)
active: CCRF-CEM leukemia -16.8% | MOLT-4 leukemia -17.6%
inactive: HCT-15 colon 43.1% | HT29 colon 55.9% | SNB-75 CNS 43.1% | SNB-19 CNS 61.1% | U251 CNS 52.9% | PC-3 prostate 37.8% | SK-MEL-5 melanoma 43.2% | UACC-62 melanoma 30.2% | LOX IMVI melanoma 47.2% | SK-MEL-28 melanoma 64.5% | SK-MEL-2 melanoma 57.5% | EKVX NSCLC 105% | SN12C renal 48.7% | UO-31 renal 60.6% | TK-10 renal 80.7% | ACHN renal 73.3%

NC1=CC(=O)c2ccccc2C1=O
inactive: HCT-15 colon 61.5% | HT29 colon 94.7% | SNB-75 CNS 89.2% | SNB-19 CNS 96.3% | U251 CNS 66.7% | PC-3 prostate 55.6% | SK-MEL-5 melanoma 22.9% | UACC-62 melanoma 60.8% | LOX IMVI melanoma 24.5% | SK-MEL-28 melanoma 103% | SK-MEL-2 melanoma 88.6% | EKVX NSCLC 95% | SN12C renal 85.5% | UO-31 renal 71.1% | TK-10 renal 125% | ACHN renal 79.9% | CAKI-1 renal 91.9% | A498 renal 90% | CCRF-CEM leukemia 85.4% | MOLT-4 leukemia 94.3%

C[N+](C)=c1ccc2nc3c(cc(NCCCNc4cc5oc6cc(=[N+](C)C)ccc-6nc5c5ccccc45)c4ccccc43)oc-2c1
inactive: SNB-75 CNS 39.6% | UACC-62 melanoma 43.3% | SK-MEL-28 melanoma 64.8% | SK-MEL-2 melanoma 90.4% | EKVX NSCLC 45.6% | UO-31 renal 45.1% | TK-10 renal 115% | ACHN renal 25.3% | CAKI-1 renal 53.8% | CCRF-CEM leukemia 11.3%
active: HCT-15 colon -29.2% | HT29 colon -32.5% | SNB-19 CNS -24.6% | U251 CNS -20.1% | PC-3 prostate 6.83% | SK-MEL-5 melanoma -96.3% | LOX IMVI melanoma -45.5% | SN12C renal -25.5% | MOLT-4 leukemia 5.25%

O=C(O)C1C2CC3C(OC(=O)C31)C2Br (stereo not given)
inactive: HCT-15 colon 97.3% and 101% | HT29 colon 84.9% and 105% | SNB-75 CNS 106% and 80.7% | SNB-19 CNS 97.3% and 107% | U251 CNS 92.3% and 91.1% | PC-3 prostate 90.4% and 105% | SK-MEL-5 melanoma 103% and 93.2% | UACC-62 melanoma 93.5% and 107% | LOX IMVI melanoma 101% and 95.2% | SK-MEL-28 melanoma 100% and 103% | SK-MEL-2 melanoma 95.8% and 105% | EKVX NSCLC 106% and 95.6% | SN12C renal 95.2% and 103% | UO-31 renal 91.4% and 97.2% | TK-10 renal 88.7% and 100% | ACHN renal 96% and 100% | CAKI-1 renal 102% and 101% | A498 renal 103% and 64.4% | CCRF-CEM leukemia 89.3% and 107% | MOLT-4 leukemia 96.8% and 106%

Oc1ccc(/C=N/NC(=S)Nc2ccccc2)nc1
inactive: HCT-15 colon 24.8% | HT29 colon 34.6% | SNB-75 CNS 31.4% | SNB-19 CNS 42% | U251 CNS 14.7% | PC-3 prostate 23.3% | SK-MEL-28 melanoma 43.1% | SK-MEL-2 melanoma 11.8% | EKVX NSCLC 32.6% | SN12C renal 20.2% | TK-10 renal 31.2% | ACHN renal 12.3%
active: SK-MEL-5 melanoma -45.3% | UACC-62 melanoma -9.22% | LOX IMVI melanoma -18.7% | UO-31 renal -2.11% | CAKI-1 renal 7.96% | CCRF-CEM leukemia 6.28% | MOLT-4 leukemia -35.2%

N#Cc1ccc([N+](=O)[O-])o1
inactive: HCT-15 colon 104% | HT29 colon 93.9% | SNB-75 CNS 109% | SNB-19 CNS 101% | U251 CNS 90% | PC-3 prostate 93.3% | SK-MEL-5 melanoma 96.8% | UACC-62 melanoma 95.4% | LOX IMVI melanoma 108% | SK-MEL-28 melanoma 106% | SK-MEL-2 melanoma 91% | EKVX NSCLC 105% | SN12C renal 106% | UO-31 renal 92.6% | TK-10 renal 108% | ACHN renal 104% | A498 renal 98.5% | CCRF-CEM leukemia 102% | MOLT-4 leukemia 99.5%

Cc1cc(N)c2ccccc2[n+]1CCCCCCCCCC[n+]1c(C)cc(N)c2ccccc21
13.4% (inactive) and 1.53% (active): EKVX NSCLC
-73% (active) and 37.4% (inactive): LOX IMVI melanoma
6.34% (active) and 22% (inactive): CCRF-CEM leukemia
active: HT29 colon 2.09% and -13.8% | SK-MEL-5 melanoma -57.8% and -99.9% | UACC-62 melanoma -66.5% and 1.93% | SK-MEL-28 melanoma -26.4% | SK-MEL-2 melanoma -23.7% and -19.9% | SN12C renal 5.16% and 5.31% | A498 renal -7.94% | MOLT-4 leukemia -43.9% and 1.26%
-51.1% (active) and 15.5% (inactive): U251 CNS
8% (active) and 14.1% (inactive): PC-3 prostate
inactive: HCT-15 colon 26.2% and 42.4% | SNB-19 CNS 21.3% and 12.5% | UO-31 renal 19.2% and 65.3% | TK-10 renal 21.1% and 35.1% | ACHN renal 42.8% | CAKI-1 renal 30.9% and 69.6%
21.3% (inactive) and -8.96% (active): SNB-75 CNS

N#CSCc1c(Cl)cccc1Cl
inactive: HCT-15 colon 14.6% | HT29 colon 12% | SNB-75 CNS 96.4% | SNB-19 CNS 90.2% | U251 CNS 91.8% | PC-3 prostate 76.2% | SK-MEL-5 melanoma 87.5% | UACC-62 melanoma 88.5% | LOX IMVI melanoma 49.9% | SK-MEL-28 melanoma 56.2% | SK-MEL-2 melanoma 102% | EKVX NSCLC 103% | SN12C renal 93.3% | UO-31 renal 40.2% | TK-10 renal 101% | ACHN renal 49.9% | CAKI-1 renal 47.7% | A498 renal 85.1% | CCRF-CEM leukemia 44.1% | MOLT-4 leukemia 90.9%

COC(=O)C(CSC(c1ccccc1)(c1ccccc1)c1ccccc1)NC(=O)C(CC(N)=O)NC(=O)OCc1ccccc1 (stereo not drawn) (Cbz-Asn-Cys(Trt)-OMe; configuration not given here)
inactive: HCT-15 colon 13.7% | HT29 colon 33.7% | SNB-75 CNS 20.3% | SNB-19 CNS 56.2% | U251 CNS 50.2% | PC-3 prostate 36.9% | SK-MEL-5 melanoma 14.1% | SK-MEL-28 melanoma 24.4% | EKVX NSCLC 36.6% | SN12C renal 29.2% | UO-31 renal 58.4% | TK-10 renal 48.4% | ACHN renal 28.3% | CAKI-1 renal 44.3% | CCRF-CEM leukemia 40.3%
active: UACC-62 melanoma -11.7% | SK-MEL-2 melanoma -23% | MOLT-4 leukemia 3.12%

CN(C)c1ccc(N=Nc2cccc3ccccc23)cc1
inactive: HCT-15 colon 93.1% | HT29 colon 93.5% | SNB-75 CNS 76.4% | SNB-19 CNS 100% | U251 CNS 88.6% | PC-3 prostate 75.9% | SK-MEL-5 melanoma 93.9% | UACC-62 melanoma 84.2% | SK-MEL-28 melanoma 103% | SK-MEL-2 melanoma 100% | EKVX NSCLC 71.7% | SN12C renal 92.9% | UO-31 renal 57.5% | TK-10 renal 80.9% | ACHN renal 91.3% | CAKI-1 renal 90.2% | CCRF-CEM leukemia 81.6% | MOLT-4 leukemia 84.3%

Cc1ccc(N=C=C(c2ccccc2)c2ccccc2)cc1
inactive: HCT-15 colon 67.6% | HT29 colon 97.6% | SNB-75 CNS 78.1% | SNB-19 CNS 85.2% | U251 CNS 81.5% | PC-3 prostate 66.9% | SK-MEL-5 melanoma 89.3% | UACC-62 melanoma 84.6% | SK-MEL-28 melanoma 106% | SK-MEL-2 melanoma 97.5% | EKVX NSCLC 90.6% | SN12C renal 79.2% | UO-31 renal 80.3% | TK-10 renal 112% | ACHN renal 102% | A498 renal 126%
active: CCRF-CEM leukemia 1.63% | MOLT-4 leukemia -1.03%

COc1cc(/C=C/C(C)=O)ccc1O
inactive: HCT-15 colon 96.9% and 96.3% | HT29 colon 109% and 125% | SNB-75 CNS 98.4% and 82.5% | SNB-19 CNS 98.3% and 112% | U251 CNS 103% and 104% | PC-3 prostate 92.5% and 102% | UACC-62 melanoma 88.5% and 107% | SK-MEL-28 melanoma 112% and 103% | SK-MEL-2 melanoma 105% | EKVX NSCLC 91.8% and 112% | SN12C renal 98.1% and 104% | UO-31 renal 66% and 88.4% | TK-10 renal 97.7% and 142% | ACHN renal 95.9% and 95% | CCRF-CEM leukemia 28.4% and 78.1% | MOLT-4 leukemia 95.8% and 87.2%
